Screening data: PubChem, National Center for Advancing Translational Sciences (NCATS)
HT1080 IDH1KD tx: toxicity to HT-1080 IDH1 knockdown cells (counter line) | HT-1080 IDH1 knockdown viability, ATP luminescence, 48 h | Potency, µM (doses to about 46.1 µM), for inactives: top-dose activity, negative = toxicity, actives largely listed as cytotoxic | 2% of 360,000 active | AID 686971;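 note: potency is the fitted concentration of half-maximal effect; 0% = DMSO wells and -100% = cell-free medium wells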
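IDH1KD HT-1080 cells, 750/well, RPMI + 5% FBS; compound pinned after 2 h settling; 48 h, 37 °C; CellTiter-Glo luminescence; % activity normalised to DMSO and no-cell wells; curves fitted, classed by r2 and efficacy.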
HT1080NT lethal: kills 2HG-producing HT-1080-NT fibrosarcoma cells; HT-1080-NT fibrosarcoma viability, CellTiter-Glo ATP luminescence, 48 h; Potency, µM (doses to about 46.1 µM), for the others: top-dose activity, negative = less viability, most hits filed as cytotoxic; 1.6% of 360,000 active;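 note: NT is the 2HG producing partner of a matched IDH1 knockdown line; potency is the fitted concentration of half-maximal effect; 0% = DMSO-treated cells and -100% = media-only wells without cells; nearly all actives have a fitted effect of over 55% in size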
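Compounds were tested in concentration-response format on HT-1080-NT cells for 48 hours at 37 degrees C. Cell viability came from CellTiter-Glo luminescence; curves were classified by r2, response magnitude and activity.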
IL-1B inflam inh: inhibitors of inflammasome signaling (IL-1 beta secretion) | activity change, % at 57.5 µM | 4.7% of 360,000 active | THP-1 LPS/ATP IL-1B secretion, AlphaLISA, 16 h; hits give low values; in the data active = activity change below about -50%; inconclusive = mostly about -30% to -49%
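Secreted IL-1B measured by AlphaLISA bead assay after 16 h compound exposure of THP-1 cells; compounds (final up to 57.5 uM) added 1 h before LPS (250 ng/mL) and ATP (1.25 mM) stimulation; lower signal means less secretion.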
12-LOX inh: ALOX12 (human) lipoxygenase inhibition. purified 12hLO, xylenol orange hydroperoxide absorbance. Potency, µM (doses to about 108 µM), for the others: at the top dose activity change, negative = inhibition, actives largely listed as inhibitors. P18054. 1.1% of 580,000 active; note: potency is the fitted concentration of half-maximal effect
Target sequence (P18054 whole entry, looked up): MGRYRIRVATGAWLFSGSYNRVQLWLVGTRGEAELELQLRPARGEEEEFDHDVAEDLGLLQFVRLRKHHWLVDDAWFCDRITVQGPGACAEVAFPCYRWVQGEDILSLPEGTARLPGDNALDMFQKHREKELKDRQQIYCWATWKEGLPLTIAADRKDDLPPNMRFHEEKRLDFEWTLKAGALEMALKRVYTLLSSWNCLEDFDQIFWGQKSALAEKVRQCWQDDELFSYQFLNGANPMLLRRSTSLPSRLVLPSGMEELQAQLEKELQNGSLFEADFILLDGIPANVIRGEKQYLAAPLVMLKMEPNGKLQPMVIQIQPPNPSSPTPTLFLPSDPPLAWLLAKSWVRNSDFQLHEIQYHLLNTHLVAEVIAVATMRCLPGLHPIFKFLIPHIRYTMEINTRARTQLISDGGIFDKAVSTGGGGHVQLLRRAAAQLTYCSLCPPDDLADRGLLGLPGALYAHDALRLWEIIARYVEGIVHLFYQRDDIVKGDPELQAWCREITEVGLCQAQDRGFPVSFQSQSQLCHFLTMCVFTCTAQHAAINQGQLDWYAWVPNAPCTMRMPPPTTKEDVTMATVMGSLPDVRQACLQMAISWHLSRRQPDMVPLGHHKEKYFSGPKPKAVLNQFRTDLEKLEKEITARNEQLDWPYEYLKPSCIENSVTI
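Purified human 12hLO (150 nM final) in 25 mM Hepes, 0.01% Triton X-100, pH 7.0 was preincubated 15 min at room temperature with compound. Then 40 uM arachidonic acid was added, 30 min. Hydroperoxide was read by Fe-XO absorbance ratio 573/405 nm.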
DT40 TDP1 no CPT: qHTS for Inhibitors of human tyrosyl-DNA phosphodiesterase 1 (TDP1): qHTS in cells in absence of CPT; 15% of 420,000 active; Potency, µM (doses to about 46.2 µM), inactives show at the highest dose activity change, negative = growth inhibition, hits mostly inhibitors; DT40 Tdp1-/- hTDP1 cells, no CPT, ATP luminescence, 48 h; note: potency is the fitted concentration of half-maximal effect; nearly all actives have a fitted effect of over 55% in size
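Readout: luminescence from CellTiter-Glo after 30 min in the dark at RT. Cells: DT40 Tdp1-/- with stable hTDP1, 400/well. Exposure: compounds alone, ≥48 hr, 37 °C.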
TDP1 cell CPT: growth inhibition of DT40 Tdp1-/-;hTDP1 cells with camptothecin (screen for TDP1 inhibitors); chicken DT40 Tdp1-/-;hTDP1 cells + 20 nM CPT, ATP luminescence, 48 h; Potency, µM (series often up to 46.2 µM), inactives show at the highest dose activity change, negative = growth inhibition, hits mostly inhibitors; 12% of 420,000 active; note: potency is the fitted concentration of half-maximal effect; nearly all actives have a fitted effect of over 55% in size
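Chicken DT40 Tdp1-/- cells stably complemented with human TDP1 were seeded at 400 cells/well in medium containing 20 nM camptothecin, exposed to pin-transferred compounds, and grown at 37 °C for at least 48 hr. Viability was read as ATP luminescence.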
* marks the source's active call; other numbers are inactive results; i = inactive; ? = inconclusive; / = not tested or not shown; [ ] = dose if it differs, or a comment. This is one part of a sample in which hits are shown more often than they occur. Unless noted, calls come from the whole dose curve; as a rule, active = well fitted curve in the direction sought with a large enough effect; inconclusive = small, poorly fitted or top-dose-only effect, or another doubt; inactive = no such curve, though single readings can be large; an effect the other way counts as inactive or inconclusive. Unless noted, % is set by controls: 0 for no effect and ±100 for the full control effect.

SMILES	HT1080 IDH1KD tx	HT1080NT lethal	IL-1B inflam inh	12-LOX inh	DT40 TDP1 no CPT	TDP1 cell CPT
COc1ccccc1NC(=O)Cc1nnc(SCC(=O)NC2CCCC2)n1C	3.8%	16.6%	19.9	-1.2%	2.7%	-1.7%
Cc1ccc2sc(N(Cc3cccnc3)C(=O)CCS(=O)(=O)c3ccccc3)nc2c1C	/	/	/	?	6.51µM*	5.8µM*
COC(=O)c1ccc(CN2CCCC(C(=O)c3cc(F)ccc3OC)C2)cc1 (configuration not stated)	-6.1%	-5.1%	0.0	?	-28.1%	?
Cc1ccc(S(=O)(=O)C(CNC(=O)C(=O)NCCc2ccccc2)c2ccco2)cc1 (configuration not stated)	/	/	/	2.4%	?	?
CSc1cccc(NC(=O)CN(C)S(=O)(=O)c2ccc3c(c2)CCCN3C(C)=O)c1	/	/	/	0.9%	25.9µM*	?
CCCCCCn1c(=O)n2n(c1=O)C[C@]1(OC(=O)Nc3c(C)noc3C)CN(S(=O)(=O)c3ccc(C)cc3)C[C@]1(O)C2	-0.8%	-2.9%	1.4	?	20.6µM*	?
Cc1cc(-n2c(C)cc(C(=O)CSc3ncnc4ccccc34)c2C)no1	?	-26.8%	-13.0	14.8%	1.16µM*	1.84µM*
CC1CCN(CC(O)COCCC23CC4CC(CC(C4)C2)C3)CC1 (configuration not stated)	?	?	?	-6.0%[57.4 µM]	20.6µM*	20.6µM*
CC(=O)Nc1ccc(-c2ccnc3c2CC(C)(C(=O)Nc2cccc(C(C)=O)c2)O3)cc1 (configuration not stated)	-3.5%	3.9%	?	15.2%	16.4µM*	?
Cc1cc(C(=O)CN2CCCC2)c(C)n1-c1ccc(Cl)cc1	-3.8%	-12.6%	-14.4	95.7%	?	?
CCCCN(CCCC)C(=O)CSc1nnc2n(C)c(=O)c3c4c(sc3n12)CCCC4	-5.0%	-5.0%	9.4	7.9%	23.1µM*	?
CC(NC(=O)CCC1CCCC1)C1CCCO1 (configuration not stated)	/	/	/	8.3%	/	/
CCN(CC)CCCNC(=O)CN1N=C(c2ccc(OC)cc2)CCC1=O	12.7%	2.1%	27.1	38.2%	21.7%	-0.2%
N#Cc1ccc(C2Nc3ccccc3C(=O)N2c2ccc(Cl)cc2)cc1 (configuration not stated)	/	/	/	-26.1%	/	/
CCOC(=O)c1ccc(NC(=O)Cn2nnc3ccccc32)cc1	-5.4%	0.4%	14.6	337.6%	10.3µM*	23.1µM*
CC(=O)Nc1ccccc1OCC(=O)c1cc(C)n(Cc2cccs2)c1C	2.59µM*	-13.2%	-12.7	-12.4%	1.46µM*	1.84µM*
NC(=O)c1ccsc1NC(=O)COC(=O)c1ccccc1F	-2.6%	0.6%	-9.9	4.3%	-24.1%	-18.0%
Cc1ccc(-n2nc(C)c([C@@H]3C=C[C@@H](NC(=O)Nc4ccc(Cl)cc4)C3)c2C)cc1Cl	/	/	/	-2.8%	/	/
CC(=O)Nc1ccc(-c2nc3ccc(Cl)cc3[nH]2)cc1	/	/	/	/	-24.3%	-2.9%
COc1ccc(-c2nc3cnc(N4CCOCC4)nc3n(CCC#N)c2=O)cc1	/	/	/	?	0.3%	9.9%
COC(=O)c1ccc(Nc2cc(C)nc3ccccc23)cc1	20.6µM*	18.4µM*	-97.3*	-3.2%	18.4µM*	?
CC1CC(C)CN(C(=O)c2ccc3c(c2)N(Cc2ccccc2)CCS3)C1 (configuration not stated)	-11.4%	9.6%	?	/	?	?
Cc1ccc(S(=O)(=O)NC(=O)C2(C)CCN2C(=O)c2cccc(F)c2)cc1 (configuration not stated)	0.4%	23.4%	0.0	35.5µM*	4.3%	1.1%
CCO[C@H]1OC(C(=O)O)=C[C@@H](c2cn(C(C)=O)c3ccccc23)[C@@H]1CCCO	12.6%	13.0%	20.3	-11.2%	0.6%	-1.4%
CCCCCCCNC(=O)C1(CC2CC(c3ccc(Cl)cc3)=NO2)CCN(C(=O)OC(C)(C)C)CC1 (configuration not stated)	11.5%	1.0%	-10.4	-13.6%	20.6µM*	?
SMILES	HT1080 IDH1KD tx	HT1080NT lethal	IL-1B inflam inh	12-LOX inh	DT40 TDP1 no CPT	TDP1 cell CPT
Cc1ccc(COc2ccc(CNCCCN3CCCCCC3=O)cc2)cc1	-15.7%	-28.6%	-63.8*	?	18.4µM*	?
N#C/C(=C/c1cn(-c2ccccc2)nc1-c1cccc(S(=O)(=O)N2CCCC2)c1)C(=O)NCc1ccco1	-22.0%	1.0%	-2.1	?	11.6µM*	13µM*
COc1ccc(CNC(=O)C2CCCN(S(=O)(=O)c3c(C)noc3/C=C/N(C)C)C2)cc1 (configuration not stated)	11.5%	0.6%	11.3	-9.3%	0.7%	1.9%
O=C(Nc1cccc(S(=O)(=O)N2CCOCC2)c1)c1ccc(Cl)c([N+](=O)[O-])c1	-1.2%	3.1%	-98.7*	-15.5%	?	?
CC1(C)CC(=O)C2=C(C1)OC1=C(C(=O)CC(C)(C)C1)C2c1ccc(-c2ccccc2C(=O)O)o1	/	/	/	-29.1%	/	/
O=C(CN1Cc2nc(-c3cc4ccccc4o3)ccc2OCC1=O)N1CCCC1	/	/	/	3.6%[176 µM]	/	/
COC(=O)c1ccccc1NC(=O)CCCn1nc([N+](=O)[O-])c(Br)c1C	1.0%	-3.7%	20.5	-10.5%	-20.4%	14.6µM*
Cc1nn(-c2ccccc2)c(Oc2ccccc2F)c1CCC(=O)NC(C)C	/	/	/	4.0%	/	/
CC(C)NCC(O)c1ccc(O)c(O)c1 (configuration not stated)	9.9%	?	-24.5	-23.1%	-24.5%	?
COc1cccc(CNC(=O)[C@@H]2CCCN2C(=O)[C@H]2CCCCN2)c1	11.5%	6.0%	48.6	1.3%	-12.0%	-8.4%
CC(=O)N1CCC([C@@H]2CN(Cc3cccnc3)C[C@H]2CO)CC1	/	/	/	53.6%	/	/
CC(C)C[C@H]1CN([C@@H](Cc2ccccc2)CN2CCC[C@H]2CN2C(=O)C(=O)NC[C@@H]2Cc2ccc(O)cc2)C(=O)C(=O)N1CC1CCCCCC1	?	?	-89.2*	?	16.4µM*	?
CCCCN1CC(C(=O)Nc2ccc(C(=O)Nc3ccc(C)c(C)c3)cc2)CC1=O (configuration not stated)	/	/	/	-29.4%	/	/
CN(C)c1ccc(-c2c3ccccc3nc3ccccc23)cc1	/	/	/	/	-25.4%	?
Cn1cnc(S(=O)(=O)N2CCC3(CC2)N(CC2CC2)C(=O)CS3=O)c1 (configuration not stated)	/	/	/	45.1%	/	/
O=c1c(Cc2ccc(F)cc2)c(O)ccn1Cc1cccc(Cl)c1	-8.5%	-2.4%	0.0	-6.6%	16.4µM*	?
